# From PubChem BioAssay AID1030 (National Center for Advancing Translational Sciences (NCATS), 2008)
# Where “and” joins values, the source holds several entries; their conditions need not be identical. Identical values can stand only once. Screen size: about 220,000 compounds; about 16,000 (7.3%) were called active. Another 25% or so got no clear call; they are omitted. The call rests on the fitted dose curve; in most records, active means well fitted inhibition curve with a large enough effect (not every such curve was filed as active); inconclusive means small, poorly fitted or top-dose-only effect, or another doubt; inactive means no such curve, though single readings can be large or run the other way. The full list was thinned out, with actives kept by preference. A structure can be active in one record and inactive in another.
# Biological target: Aldehyde dehydrogenase 1A1 (Homo sapiens) (UniProt P00352)
# Sequence (P00352 whole entry, looked up): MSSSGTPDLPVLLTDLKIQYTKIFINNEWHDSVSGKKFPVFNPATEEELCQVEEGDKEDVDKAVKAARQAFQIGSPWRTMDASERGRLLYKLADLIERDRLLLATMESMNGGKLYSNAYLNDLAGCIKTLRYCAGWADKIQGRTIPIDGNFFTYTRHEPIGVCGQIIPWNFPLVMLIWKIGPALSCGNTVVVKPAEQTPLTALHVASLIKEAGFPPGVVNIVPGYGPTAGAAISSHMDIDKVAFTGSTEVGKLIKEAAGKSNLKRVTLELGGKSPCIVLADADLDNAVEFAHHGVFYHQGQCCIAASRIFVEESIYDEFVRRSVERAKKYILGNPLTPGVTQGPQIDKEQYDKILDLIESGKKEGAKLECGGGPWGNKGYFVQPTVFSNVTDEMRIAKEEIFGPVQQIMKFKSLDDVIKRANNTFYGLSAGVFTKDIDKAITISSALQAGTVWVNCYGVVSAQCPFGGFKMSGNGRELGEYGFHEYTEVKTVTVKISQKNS
# Experiment: qHTS Assay for Inhibitors of Aldehyde Dehydrogenase 1 (ALDH1A1);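 on activity, negative = inhibition: plate controls were no enzyme wells and a reference inhibitor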
# Conditions: Purified ALDH1A1, NADH fluorescence, propionaldehyde substrate; series mostly up to 75.3 µM; activity, negative = inhibition: at the top concentration
# Potency means the concentration at half of the fitted maximal effect.
SMILES,Potency,"activity, negative = inhibition"
CN[C@@H]1C[C@H]2O[C@@](C)([C@@H]1OC)n1c3ccccc3c3c4c(c5c6ccccc6n2c5c31)C(=O)NC4,,-5.83% [at 13.5 µM] (inactive)
CN1C2C=C(N(C(=O)c3ccc(Cl)cc3)c3ccccc3)CC1CC2 (centres undefined),,6.47% (inactive)
N#CC(C#N)=Cc1cc(O)c(O)c([N+](=O)[O-])c1,inactive and 20 µM (active),
c1ccc(Cc2nn3c(Cn4cnc5ccccc54)nnc3s2)cc1,2240 nM (active),
COc1ccccc1-n1c(O)c(C=NC2CC2)c(=O)[nH]c1=O,,-2.25% (inactive)
c1ccc(CCCCN2CCC(c3ccccc3)CC2)cc1,inactive,
O=C1N=c2ccccc2=C/C1=C\c1c(O)[nH]c(=S)[nH]c1=O,2510 nM (active),
CCOc1ccc(CN(CCCl)CCCl)cc1C(=O)OC,,-5.9% (inactive)
COc1ccc(CN2CCN(c3ccccc3F)CC2)c(OC)c1,,-7.76% (inactive)
CC1=C(C(=O)Nc2ccccc2)SCCO1,,-8.55% (inactive)
Cc1noc(C)c1CSc1nc2cc(S(=O)(=O)N3CCOCC3)ccc2o1,3550 nM (active),
Cc1ccc2c(c1)=C/C(=C\c1c(O)[nH]c(=O)[nH]c1=O)C(=O)N=2,1580 nM (active),
CCOP(=O)(OCC)C(NC(=O)c1ccc(OC)cc1)C(Cl)(Cl)Cl (centres undefined),,2.96% (inactive)
CS(=N)(=O)CC[C@H](N)P(=O)(O)O (some centres undefined),,4.42% [at 13.5 µM] (inactive)
COc1ccccc1-c1[se]c2ccccc2c1I,,7.96% (inactive)
CCC(C)C(=O)O[C@@H]1C[C@@]2(C)C(c3ccoc3)OC(=O)CC23OC2(C)O[C@@]14[C@@]1(C)C(CC(=O)OC)C5(C)CC1(O)C(O)(C5OC(=O)C1(C)OC1C)C(OC(C)=O)[C@@]34O2 (some centres undefined),,2.69% (inactive)
COc1ccc(C2Oc3c(I)c(OC)cc(OC)c3CC2O)cc1OC (centres undefined),,9.99% (inactive)
c1ccc2sc(C3CCCNC3)nc2c1 (centres undefined),inactive,
O=C(c1cc(S(=O)(=O)N2CCOCC2)ccc1F)N1CCC2(CC1)OCCO2,,-0.0979% (inactive)
COc1cc(-n2c(=S)[nH]c3ccc(C)cc3c2=O)c(Cl)cc1Cl,,-5.27% (inactive)
CCN1CCN(C(=O)Cc2coc3cc(C)cc(C)c23)CC1,,3.22% (inactive)
C[C@]12CC[C@@H]3C(=CCc4cc(O)ccc43)[C@@H]1CCC2=O,501 nM (active),
Cc1ncsc1CCCl,,-8% (inactive)
O=c1c2ccccc2nc(-c2ccc(Cl)cc2Cl)n1-c1ccncc1,,-6.03% (inactive)
CC12CN3CC(C)(CN(C1)C3c1cccs1)C2 (centres undefined),inactive,
Cc1ccc(S(=O)(=O)O[C@H]2CN3CCC2CC3)cc1,,4.24% [at 13.5 µM] (inactive)
Fc1ccc(N2CCN(Cc3ccc4c(c3)OCO4)CC2)cc1,,-1.2% (inactive)
COc1ccc(CCn2c(O)c(C=NCCCn3ccnc3)c(=O)[nH]c2=O)cc1OC,,6.68% (inactive)
CCN1CCN(c2ccc([N+](=O)[O-])cc2C#N)CC1,,5.93% (inactive)
